# Measurements reported in PubChem BioAssay (EPA / NIEHS).
# Values joined by “and” are separate entries in the source; they are usually repeats but may differ in a detail not shown here. Equal entries are not always repeated. Inconclusive results are not listed. Active and inactive are the calls of the source. How the source made its calls, unless noted: active means hit-call score of the fitted dose curve at least 0.9, where 1 is the maximum; inactive means score below 0.9.
# Experiments:
# [1] = target: Myc proto-oncogene protein (Homo sapiens) (UniProt P01106); test: ATG_Myc_CIS: Attagene CIS-FACTORIAL HepG2 Assay for human Myelocytomatosis (Myc) Proto-Oncogene Transcription Factor (AID 2282990); settings: HepG2, Attagene cis-reporter transcription factor activity; actives raise or lower the signal
# Summary of the method: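 HepG2 cells transiently transfected with multiple cis-promoter-driven reporter transcription units, so endogenous TF activity is read. After 24 h compound exposure, reporter mRNA was quantified by RT-PCR, 6-FAM labelling, HpaI digestion and capillary electrophoresis; bidirectional fit versus DMSO.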
# [2] = ATG_NRF2_ARE_CIS: Attagene CIS-FACTORIAL HepG2 Assay for human Nuclear Factor Erythroid 2 Related Factor 2 (NFR2) response to Antioxidant Response Elements (ARE) (AID 2282992); settings: HepG2 Attagene ARE/NRF2 reporter, transcription factor activity; actives raise or lower the signal;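 on AC50: reporter mRNA level measured by RT-PCR and capillary electrophoresis fluorescence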
# Summary of the method: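 Multiplexed reporter mRNA profiling in HepG2 after a 24 h chemical exposure. Curves fitted in both directions relative to DMSO negative control.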
# [3] = ATG_Oct_MLP_CIS: Attagene CIS-FACTORIAL HepG2 Assay for human Octamer-Binding Transcription Factor (Oct) (AID 2282993); settings: HepG2 Attagene cis-factorial Oct reporter, mRNA; actives raise or lower the signal
# Summary of the method: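 Readout is reporter transcript level from RT-PCR with fluorescent primer extension and capillary electrophoresis, fitted in both directions against DMSO. Transfected HepG2 reporter units report endogenous factor activity after 24 h dosing.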
# [4] = target: human Peroxisome Proliferator-activated Receptor alpha (PPARa), PPARA (gene 5465) (UniProt Q07869); test: ATG_PPARa_TRANS: Attagene TRANS-FACTORIAL HepG2 Assay for human Peroxisome Proliferator-activated Receptor alpha (PPARa) (AID 2283001; active means hit-call score of the fitted dose curve at least 0.9, where 1 is the maximum;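 on AC50: potency for gain of reporter signal over DMSO so agonist or activator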)
# Summary of the method: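 HepG2 cells transiently transfected with multiplexed GAL4-UAS reporter units and chimeric NR-Gal4 constructs were dosed for 24 h. Reporter mRNA was measured by RT-PCR with fluorescent labelling and capillary electrophoresis; gain of signal fitted against DMSO.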
# [5] = target: Nuclear receptor subfamily 1 group I member 2 (Homo sapiens) (UniProt O75469); test: ATG_PXR_TRANS: Attagene TRANS-FACTORIAL HepG2 Assay for human Pregnane X Receptor (PXR) (AID 2283008; active means hit-call score of the fitted dose curve at least 0.9, where 1 is the maximum)
# Summary of the method: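 Measures mRNA induction of a GAL4-UAS-driven reporter in human HepG2 cells transiently expressing PXR fused to Gal4, following 24 h treatment. DMSO served as negative control and baseline.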
# [6] = BSK_3C_TissueFactor: BioMAP Diversity Plus: 3C Assay for Tissue Factor Biomarker Activity (AID 2282997); settings: BioMAP 3C HUVEC, tissue factor biomarker readout; actives raise or lower the signal
# Summary of the method: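 Human vascular primary cells (umbilical vein endothelium) received test chemical; Tissue Factor was determined by ELISA at 24 h, and both gain and loss of signal versus DMSO were fitted.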
# [7] = BSK_3C_uPAR: BioMAP Diversity Plus: 3C Assay for Urokinase-type plasminogen activator receptor (uPAR) Biomarker Activity (AID 2282998); settings: BioMAP 3C HUVEC, uPAR biomarker ELISA; actives raise or lower the signal
# Summary of the method: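 Cell-surface uPAR on HUVEC (3C system) read by ELISA at 24 h post-treatment, with DMSO as baseline and fitting in both directions. Parallel cultures stained with SRB to flag overt cytotoxicity.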
# [8] = BSK_4H_Eotaxin3: BioMAP Diversity Plus: 4H Assay for Eotaxin 3 Biomarker Activity (AID 2283000); settings: primary human endothelial cells (HUVEC); actives raise or lower the signal;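 further: CCL26 protein level quantified by ELISA in parallel with SRB cytotoxicity check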
# Summary of the method: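 Readout is Eotaxin-3 (CCL26) level by ELISA in primary human umbilical vein endothelial cells harvested 24 h after chemical exposure; activity fitted in both directions against DMSO control.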
# [9] = target: human Peroxisome Proliferator-activated Receptor delta (PPARd), PPARD (gene 5467) (UniProt Q03181); test: ATG_PPARd_TRANS: Attagene TRANS-FACTORIAL HepG2 Assay for human Peroxisome Proliferator-activated Receptor delta (PPARd) (AID 2283002; active means hit-call score of the fitted dose curve at least 0.9, where 1 is the maximum)
# Summary of the method: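 HepG2 cells transiently transfected with multiplexed GAL4-UAS reporter units and exogenous chimeric NR-Gal4 proteins; 24 h compound exposure. Reporter mRNA measured by RT-PCR, 6-FAM labelling, HpaI digestion and capillary electrophoresis; gain of signal versus DMSO.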
# [10] = read-out: Intercellular Adhesion Molecule 1 (ICAM1), ICAM1 (gene 3383); test: BSK_3C_ICAM1: BioMAP Diversity Plus: 3C Assay for Intercellular Adhesion Molecule 1 (ICAM1) Biomarker Activity (AID 2283003); settings: primary human endothelial cells (HUVEC); actives raise or lower the signal
# Summary of the method: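 Human vascular endothelial primary cells, 3C conditions, 24 h treatment. ICAM-1 by ELISA.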
# [11] = BSK_3C_Proliferation: Cell Proliferation Assessment in the BioMAP Diversity Plus: 3C Assay (AID 2283006); settings: primary human endothelial cells (HUVEC)
# Summary of the method: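 Proliferation of human vascular endothelial primary cells after 48 h dosing, quantified as SRB-stained protein at 560 nm relative to DMSO.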
# [12] = target: Peroxisome proliferator-activated receptor gamma (Homo sapiens) (UniProt P37231); test: ATG_PPARg_TRANS: Attagene TRANS-FACTORIAL HepG2 Assay for human Peroxisome Proliferator-activated Receptor-gamma (PPARg) (AID 2283007; active means hit-call score of the fitted dose curve at least 0.9, where 1 is the maximum)
# Summary of the method: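 HepG2 cells are transiently transfected with GAL4-UAS reporter units driven by chimeric NR-Gal4 fusions and dosed for 24 h. Reporter mRNA is quantified by RT-PCR, 6-FAM labelling, HpaI digestion and capillary electrophoresis. Induction is scored against DMSO.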
# [13] = target: human RAR-related Orphan Receptor gamma (RORg), RORC (gene 6097) (UniProt P51449); test: ATG_RORg_TRANS: Attagene TRANS-FACTORIAL HepG2 Assay for human RAR-related Orphan Receptor gamma (RORg) (AID 2283011; active means hit-call score of the fitted dose curve at least 0.9, where 1 is the maximum)
# Summary of the method: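 Transient MRTU transfection of HepG2 (TRANS format, exogenous NR-Gal4 chimera). 24 h dosing. Total RNA → oligo(dT) RT → PCR → 6-FAM labelling → HpaI cut → CE. Gain vs DMSO.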
# [14] = target: human RAR-related Orphan Receptor beta (RORb), RORB (gene 6096) (UniProt Q92753); test: ATG_RORb_TRANS: Attagene TRANS-FACTORIAL HepG2 Assay for human RAR-related Orphan Receptor beta (RORb) (AID 2283010; active means hit-call score of the fitted dose curve at least 0.9, where 1 is the maximum)
# Summary of the method: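 In this TRANS-format test, human HepG2 cells express chimeric NR-Gal4 fusion proteins driving GAL4-UAS reporters. After 24 h dosing, reporter transcripts are measured by fluorescent RT-PCR/capillary electrophoresis, with DMSO as negative control.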
# [15] = target: Cellular tumor antigen p53 (Homo sapiens) (UniProt P04637); test: ATG_p53_CIS: Attagene CIS-FACTORIAL HepG2 Assay for human p53 Transcription Factor (AID 2282994); settings: HepG2 p53 cis-element reporter, Attagene mRNA; actives raise or lower the signal
# Summary of the method: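 Multiplexed reporter mRNA assay in human HepG2 liver cells; cis-regulated units report endogenous factor activity. Values come from bidirectional curve fitting against DMSO negative control after 24 h treatment.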
# [16] = target: human Retinoic Acid Receptor beta (RARb), RARB (gene 5915) (UniProt P10826); test: ATG_RARb_TRANS: Attagene TRANS-FACTORIAL HepG2 Assay for human Retinoic Acid Receptor beta (AID 2283004; active means hit-call score of the fitted dose curve at least 0.9, where 1 is the maximum)
# Summary of the method: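 Readout is reporter mRNA induction: RNA reverse-transcribed, PCR-amplified, FAM-labelled, HpaI-cut and resolved by capillary electrophoresis. Transiently transfected HepG2 cells carrying exogenous NR–Gal4 chimeras were dosed for 24 h; activity fitted upward relative to DMSO.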
# [17] = target: Retinoic acid receptor alpha (Homo sapiens) (UniProt P10276); test: ATG_RARa_TRANS: Attagene TRANS-FACTORIAL HepG2 Assay for human Retinoic Acid Receptor alpha (RARa) (AID 2283005; active means hit-call score of the fitted dose curve at least 0.9, where 1 is the maximum)
# Summary of the method: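 HepG2 cells transiently transfected with multiple reporter units expressing chimeric RARα-GAL4 fusion, with GAL4-UAS-driven reporters. After 24 h compound exposure, reporter mRNA induction quantified by RT-PCR and capillary electrophoresis with fluorescent labeling; gain-of-signal fitted relative to DMSO control.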
# [18] = target: human Retinoic Acid Receptor gamma (RARg), RARG (gene 5916) (UniProt P13631); test: ATG_RARg_TRANS: Attagene TRANS-FACTORIAL HepG2 Assay for human Retinoic Acid Receptor gamma (RARg) (AID 2283009; active means hit-call score of the fitted dose curve at least 0.9, where 1 is the maximum)
# Summary of the method: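 HepG2, RARg-GAL4 TRANS system, 24 h exposure; reporter mRNA by RT-PCR + CE fluorescence; increase over DMSO.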
# Chain of Peroxisome proliferator-activated receptor gamma (Homo sapiens) (P37231 whole entry, looked up, the tested form may be a part): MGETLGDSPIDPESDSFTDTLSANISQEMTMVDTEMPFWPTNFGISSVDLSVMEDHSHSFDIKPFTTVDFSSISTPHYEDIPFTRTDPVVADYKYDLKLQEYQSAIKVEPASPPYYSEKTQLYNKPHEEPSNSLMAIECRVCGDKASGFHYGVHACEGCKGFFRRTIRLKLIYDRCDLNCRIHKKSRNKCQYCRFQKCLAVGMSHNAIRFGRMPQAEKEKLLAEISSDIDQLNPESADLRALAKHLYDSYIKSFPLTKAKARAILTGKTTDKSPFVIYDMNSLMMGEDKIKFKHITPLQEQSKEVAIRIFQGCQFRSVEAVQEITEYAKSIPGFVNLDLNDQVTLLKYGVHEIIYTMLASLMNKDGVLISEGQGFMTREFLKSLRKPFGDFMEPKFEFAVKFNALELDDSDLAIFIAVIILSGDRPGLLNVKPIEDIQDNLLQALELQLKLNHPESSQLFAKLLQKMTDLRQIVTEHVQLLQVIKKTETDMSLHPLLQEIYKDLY
# Chain of Cellular tumor antigen p53 (Homo sapiens) (P04637 whole entry, looked up): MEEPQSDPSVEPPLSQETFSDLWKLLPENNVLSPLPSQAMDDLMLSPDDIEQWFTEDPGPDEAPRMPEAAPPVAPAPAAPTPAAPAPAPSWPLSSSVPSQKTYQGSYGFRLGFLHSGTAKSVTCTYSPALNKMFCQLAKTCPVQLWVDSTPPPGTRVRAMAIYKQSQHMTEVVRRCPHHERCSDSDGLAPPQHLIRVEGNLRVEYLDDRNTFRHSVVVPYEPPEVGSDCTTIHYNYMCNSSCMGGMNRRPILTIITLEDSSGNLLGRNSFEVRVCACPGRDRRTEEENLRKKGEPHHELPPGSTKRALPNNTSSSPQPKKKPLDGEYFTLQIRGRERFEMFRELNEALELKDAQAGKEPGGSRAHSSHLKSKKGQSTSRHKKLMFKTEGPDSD
# Chain of human Retinoic Acid Receptor gamma (RARg), RARG (gene 5916) (P13631 whole entry, looked up, the tested form may be a part): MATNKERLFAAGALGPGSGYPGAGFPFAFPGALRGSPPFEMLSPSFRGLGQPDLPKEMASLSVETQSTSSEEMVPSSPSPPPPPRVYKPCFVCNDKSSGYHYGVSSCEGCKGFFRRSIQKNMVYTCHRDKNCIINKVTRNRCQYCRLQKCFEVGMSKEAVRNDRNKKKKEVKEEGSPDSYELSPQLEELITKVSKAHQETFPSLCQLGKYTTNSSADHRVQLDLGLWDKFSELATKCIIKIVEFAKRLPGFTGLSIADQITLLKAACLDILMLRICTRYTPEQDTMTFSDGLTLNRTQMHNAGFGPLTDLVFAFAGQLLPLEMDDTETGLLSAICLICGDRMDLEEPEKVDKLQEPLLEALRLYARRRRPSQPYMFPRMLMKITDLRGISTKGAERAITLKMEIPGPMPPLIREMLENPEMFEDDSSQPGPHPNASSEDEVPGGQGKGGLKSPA
# Chain of Myc proto-oncogene protein (Homo sapiens) (P01106 whole entry, looked up): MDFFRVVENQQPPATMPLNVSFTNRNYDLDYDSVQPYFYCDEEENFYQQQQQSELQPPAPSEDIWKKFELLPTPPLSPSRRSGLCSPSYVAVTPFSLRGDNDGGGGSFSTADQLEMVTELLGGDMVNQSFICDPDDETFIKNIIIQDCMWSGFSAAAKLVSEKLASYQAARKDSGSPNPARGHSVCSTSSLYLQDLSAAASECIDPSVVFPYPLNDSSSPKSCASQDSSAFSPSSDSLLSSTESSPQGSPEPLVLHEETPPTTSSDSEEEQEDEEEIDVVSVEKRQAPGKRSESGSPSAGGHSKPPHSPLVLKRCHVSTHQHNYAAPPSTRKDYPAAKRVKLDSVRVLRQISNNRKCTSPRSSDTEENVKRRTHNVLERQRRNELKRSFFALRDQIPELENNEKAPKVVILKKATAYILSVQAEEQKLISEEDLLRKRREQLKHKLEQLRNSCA
# Chain of human RAR-related Orphan Receptor gamma (RORg), RORC (gene 6097) (P51449 whole entry, looked up, the tested form may be a part): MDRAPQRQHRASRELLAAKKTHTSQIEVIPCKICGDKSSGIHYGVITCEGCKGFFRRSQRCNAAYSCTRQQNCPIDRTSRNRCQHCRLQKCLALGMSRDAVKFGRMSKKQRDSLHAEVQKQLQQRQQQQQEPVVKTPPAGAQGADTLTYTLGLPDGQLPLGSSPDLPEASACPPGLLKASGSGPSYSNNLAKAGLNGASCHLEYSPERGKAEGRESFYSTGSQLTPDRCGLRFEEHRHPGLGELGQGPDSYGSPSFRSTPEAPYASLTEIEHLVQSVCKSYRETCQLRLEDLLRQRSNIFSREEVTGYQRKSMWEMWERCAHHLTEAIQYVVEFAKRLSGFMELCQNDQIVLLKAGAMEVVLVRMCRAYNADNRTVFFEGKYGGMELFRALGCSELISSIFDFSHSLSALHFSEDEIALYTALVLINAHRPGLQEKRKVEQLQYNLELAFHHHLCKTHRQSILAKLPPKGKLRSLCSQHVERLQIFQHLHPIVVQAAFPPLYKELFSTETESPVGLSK
# Chain of human RAR-related Orphan Receptor beta (RORb), RORB (gene 6096) (Q92753 whole entry, looked up, the tested form may be a part): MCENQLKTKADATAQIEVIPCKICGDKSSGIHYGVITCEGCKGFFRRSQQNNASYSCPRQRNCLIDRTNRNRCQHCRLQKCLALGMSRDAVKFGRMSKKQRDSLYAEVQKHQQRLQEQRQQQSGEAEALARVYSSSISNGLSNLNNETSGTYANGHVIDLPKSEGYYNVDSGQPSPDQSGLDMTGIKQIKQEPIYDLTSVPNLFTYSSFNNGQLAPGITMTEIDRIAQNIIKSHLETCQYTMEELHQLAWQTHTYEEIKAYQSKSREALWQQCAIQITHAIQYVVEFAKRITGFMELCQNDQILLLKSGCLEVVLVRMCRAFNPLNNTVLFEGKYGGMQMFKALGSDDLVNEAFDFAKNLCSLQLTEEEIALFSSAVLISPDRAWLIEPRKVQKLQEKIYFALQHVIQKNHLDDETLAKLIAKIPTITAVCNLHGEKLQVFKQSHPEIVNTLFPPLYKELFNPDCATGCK
# Chain of human Peroxisome Proliferator-activated Receptor delta (PPARd), PPARD (gene 5467) (Q03181 whole entry, looked up, the tested form may be a part): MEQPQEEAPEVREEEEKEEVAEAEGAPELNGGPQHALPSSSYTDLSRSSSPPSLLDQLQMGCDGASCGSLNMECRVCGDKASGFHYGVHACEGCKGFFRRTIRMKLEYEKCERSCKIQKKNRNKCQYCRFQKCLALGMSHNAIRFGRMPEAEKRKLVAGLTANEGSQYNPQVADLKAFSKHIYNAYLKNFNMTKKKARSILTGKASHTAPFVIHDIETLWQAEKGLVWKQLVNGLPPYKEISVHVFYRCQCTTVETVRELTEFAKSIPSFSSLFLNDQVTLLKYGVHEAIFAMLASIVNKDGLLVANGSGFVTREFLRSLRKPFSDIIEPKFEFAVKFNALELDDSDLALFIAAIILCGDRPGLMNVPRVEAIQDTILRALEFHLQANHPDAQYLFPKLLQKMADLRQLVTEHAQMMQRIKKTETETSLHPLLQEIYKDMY
# Chain of human Peroxisome Proliferator-activated Receptor alpha (PPARa), PPARA (gene 5465) (Q07869 whole entry, looked up, the tested form may be a part): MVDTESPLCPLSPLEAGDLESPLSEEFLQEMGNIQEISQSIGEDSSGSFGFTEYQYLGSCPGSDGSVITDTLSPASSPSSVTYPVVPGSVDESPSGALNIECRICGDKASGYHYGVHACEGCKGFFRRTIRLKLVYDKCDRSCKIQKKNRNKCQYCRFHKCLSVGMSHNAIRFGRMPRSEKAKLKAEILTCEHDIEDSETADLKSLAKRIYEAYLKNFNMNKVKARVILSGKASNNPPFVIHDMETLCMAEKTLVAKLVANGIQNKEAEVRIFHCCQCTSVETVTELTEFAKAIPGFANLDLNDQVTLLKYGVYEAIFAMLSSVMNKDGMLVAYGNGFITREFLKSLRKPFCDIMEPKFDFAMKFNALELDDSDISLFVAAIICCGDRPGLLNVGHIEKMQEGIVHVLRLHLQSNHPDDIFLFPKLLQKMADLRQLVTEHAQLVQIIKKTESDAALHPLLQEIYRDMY
# Chain of Nuclear receptor subfamily 1 group I member 2 (Homo sapiens) (O75469 whole entry, looked up, the tested form may be a part): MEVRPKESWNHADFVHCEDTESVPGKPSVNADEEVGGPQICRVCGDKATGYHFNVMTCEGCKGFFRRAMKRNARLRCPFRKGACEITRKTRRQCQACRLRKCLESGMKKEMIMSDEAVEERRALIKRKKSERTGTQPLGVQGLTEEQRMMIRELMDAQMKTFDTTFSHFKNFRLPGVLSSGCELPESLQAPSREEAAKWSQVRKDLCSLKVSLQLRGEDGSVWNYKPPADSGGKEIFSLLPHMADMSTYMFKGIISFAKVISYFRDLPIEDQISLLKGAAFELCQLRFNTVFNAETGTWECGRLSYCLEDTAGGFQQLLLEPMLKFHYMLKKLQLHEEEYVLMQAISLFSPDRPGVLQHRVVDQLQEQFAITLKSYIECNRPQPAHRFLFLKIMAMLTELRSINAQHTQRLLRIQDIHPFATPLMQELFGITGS
# Chain of human Retinoic Acid Receptor beta (RARb), RARB (gene 5915) (P10826 whole entry, looked up, the tested form may be a part): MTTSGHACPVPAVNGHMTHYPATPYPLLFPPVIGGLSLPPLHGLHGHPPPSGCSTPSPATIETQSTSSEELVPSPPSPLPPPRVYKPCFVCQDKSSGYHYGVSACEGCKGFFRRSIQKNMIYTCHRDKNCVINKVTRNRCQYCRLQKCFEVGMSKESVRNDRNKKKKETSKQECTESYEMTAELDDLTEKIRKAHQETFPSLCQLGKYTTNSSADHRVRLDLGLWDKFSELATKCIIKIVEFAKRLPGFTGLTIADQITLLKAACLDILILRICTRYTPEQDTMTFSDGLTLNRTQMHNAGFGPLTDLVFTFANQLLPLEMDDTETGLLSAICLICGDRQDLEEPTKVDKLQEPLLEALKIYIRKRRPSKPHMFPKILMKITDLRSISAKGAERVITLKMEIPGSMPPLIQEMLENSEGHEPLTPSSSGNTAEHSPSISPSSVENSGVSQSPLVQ
compound,measurement,setting,value
CC(C)(C)c1ccc(CCOc2ncnc3ccccc23)cc1,outcome,[1],inactive
same,outcome,[2],inactive
same,outcome,[3],inactive
same,outcome,[4],inactive
same,outcome,[5],inactive
O=C(O)COc1cc(Cl)c(Cl)cc1Cl,outcome,[1],inactive
same,outcome,[2],inactive
same,outcome,[3],inactive
same,outcome,[6],inactive
same,outcome,[7],inactive
same,outcome,[8],inactive
same,outcome,[9],inactive
same,outcome,[10],inactive
same,outcome,[11],inactive
same,AC50,[12],32.6 µM (active)
same,outcome,[5],inactive
CC1CC(=O)O1 (stereo unspecified),outcome,[1],inactive
same,outcome,[2],inactive
same,outcome,[3],inactive
same,outcome,[9],inactive
same,outcome,[12],inactive
same,outcome,[5],inactive
same,outcome,[13],inactive
O=C/C(Cl)=C(/Cl)C(=O)O,outcome,[1],inactive
same,AC50,[2],26.1 µM (active)
same,AC50,[3],144 µM (active)
same,outcome,[4],inactive
same,outcome,[9],inactive
same,AC50,[12],46.7 µM (active)
same,outcome,[5],inactive
same,outcome,[14],inactive
same,outcome,[13],inactive
O=C(Cl)OCCOCCOC(=O)Cl,outcome,[1],inactive
same,outcome,[2],inactive
same,outcome,[15],inactive
same,outcome,[4],inactive
same,outcome,[16],inactive
same,outcome,[12],inactive
same,outcome,[5],inactive
CCCCCCCCCCCCOS(=O)(=O)O,outcome,[1],inactive
same,outcome,[2],inactive
same,outcome,[3],inactive
same,AC50,[4],3.86 µM (active) and 12.1 µM (active)
same,outcome,[14],inactive
CN(C1CCCCC1)C1CCCCC1,outcome,[1],inactive
same,AC50,[2],61.1 µM (active)
same,outcome,[16],inactive
same,outcome,[17],inactive
same,outcome,[12],inactive
same,outcome,[5],inactive
same,outcome,[18],inactive
CCCCN(CCCC)C(=S)S,outcome,[1],inactive
same,AC50,[2],23.5 µM (active)
same,outcome,[3],inactive
same,outcome,[4],inactive
same,AC50,[12],5.99 µM (active)
same,AC50,[5],5.69 µM (active)
N#Cc1cccnc1,outcome,[1],inactive
same,outcome,[2],inactive
same,outcome,[3],inactive
same,outcome,[6],inactive
same,outcome,[7],inactive
same,outcome,[8],inactive
same,outcome,[4],inactive
same,outcome,[9],inactive
same,outcome,[10],inactive
same,outcome,[11],inactive
same,outcome,[5],inactive
same,outcome,[14],inactive
CC(C)(C#N)N=NC(C)(C)C#N,outcome,[1],inactive
same,outcome,[2],inactive
same,outcome,[15],inactive
same,outcome,[5],inactive
BrCc1ccc(Br)cc1,outcome,[1],inactive
same,outcome,[2],inactive
same,outcome,[15],inactive
same,outcome,[9],inactive
same,outcome,[12],inactive
same,outcome,[5],inactive
same,outcome,[13],inactive
O=C(N[C@H]1CN2CCC1CC2)c1ccc2c(c1)OCCO2,outcome,[1],inactive
same,outcome,[2],inactive
same,outcome,[3],inactive
same,outcome,[6],inactive
same,outcome,[7],inactive
same,outcome,[8],inactive
same,outcome,[9],inactive
same,outcome,[10],inactive
same,outcome,[11],inactive
same,outcome,[12],inactive
same,outcome,[18],inactive
same,outcome,[13],inactive
CCOC(=O)Cc1ccccc1,outcome,[1],inactive
same,outcome,[2],inactive
same,outcome,[3],inactive
same,outcome,[4],inactive
same,outcome,[12],inactive
same,outcome,[14],inactive
C[C@@H]1O[C@@H](O[C@H]2C[C@@H](O)[C@]3(CO)[C@H]4[C@H](O)C[C@]5(C)[C@@H](C6=CC(=O)OC6)CC[C@]5(O)[C@@H]4CC[C@]3(O)C2)[C@H](O)[C@H](O)[C@H]1O,outcome,[1],inactive
same,AC50,[2],19.5 µM (active)
same,AC50,[3],0.62 µM (active)
same,AC50,[4],71.4 nM (active)
same,outcome,[9],inactive
same,outcome,[17],inactive
same,AC50,[12],0.131 µM (active)
same,outcome,[18],inactive
same,outcome,[13],inactive
CCCCCCCCCCCCc1cccc(S(=O)(=O)O)c1,outcome,[1],inactive
same,AC50,[2],44.3 µM (active)
same,outcome,[6],inactive
same,outcome,[7],inactive
same,outcome,[8],inactive
same,AC50,[4],30000 nM (active)
same,outcome,[10],inactive
same,outcome,[11],inactive
same,outcome,[18],inactive
C[N+](C)(C)Cc1ccccc1,outcome,[1],inactive
same,outcome,[2],inactive
same,outcome,[3],inactive
same,outcome,[4],inactive
same,outcome,[12],inactive
same,outcome,[5],inactive
O=c1nc(O)n(Cl)c(=O)n1Cl,outcome,[1],inactive
same,outcome,[2],inactive
same,outcome,[3],inactive
same,outcome,[4],inactive
same,outcome,[12],inactive
same,outcome,[5],inactive
same,outcome,[13],inactive
C=CCc1ccccc1O,outcome,[1],inactive
same,outcome,[2],inactive
same,outcome,[15],inactive
same,outcome,[4],inactive
same,outcome,[5],inactive
ClCc1ccccc1Cl,outcome,[1],inactive
same,AC50,[2],12.4 µM (active)
same,outcome,[12],inactive
same,outcome,[13],inactive
C=CC(Cl)CCl (stereo unspecified),outcome,[1],inactive
same,AC50,[2],20.2 µM (active)
same,outcome,[3],inactive
same,AC50,[6],0.0174 µM (active)
same,outcome,[7],inactive
same,outcome,[8],inactive
same,outcome,[4],inactive
same,outcome,[10],inactive
same,outcome,[11],inactive
same,outcome,[12],inactive
same,AC50,[5],27.2 µM (active)
same,outcome,[18],inactive
same,outcome,[14],inactive
